Measured values from PubChem BioAssay (Tox21).
Several values for one entry are separate records, joined by “and”; a condition that tells them apart may be missing. Identical values can stand only once. Records with an inconclusive call do not appear. Where a call stands in place of a potency, no number is given. A structure can be active in one record and inactive in another. Activity calls are given as the source filed them. Unless noted, calls follow the shape of the dose curve; as a rule, active = well fitted curve in the direction sought with a large enough effect in the repeat runs; inconclusive = weak or mixed curves; inactive = no such curve, though single readings can be large; an effect the other way counts as inactive or inconclusive.

Legend:
[1] = target: Thyrotropin-releasing hormone receptor (Homo sapiens) (UniProt P34981); experiment: qHTS assay to identify small molecule agonists of the thyrotropin-releasing hormone receptor (TRHR) signaling pathway (AID 1346891; calls by dose curve;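 also: HEK293 cells expressing TRHR with calcium dye readout; series mostly up to about 58 µM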)
Thyrotropin-releasing hormone receptor (Homo sapiens), sequence (P34981 whole entry, looked up): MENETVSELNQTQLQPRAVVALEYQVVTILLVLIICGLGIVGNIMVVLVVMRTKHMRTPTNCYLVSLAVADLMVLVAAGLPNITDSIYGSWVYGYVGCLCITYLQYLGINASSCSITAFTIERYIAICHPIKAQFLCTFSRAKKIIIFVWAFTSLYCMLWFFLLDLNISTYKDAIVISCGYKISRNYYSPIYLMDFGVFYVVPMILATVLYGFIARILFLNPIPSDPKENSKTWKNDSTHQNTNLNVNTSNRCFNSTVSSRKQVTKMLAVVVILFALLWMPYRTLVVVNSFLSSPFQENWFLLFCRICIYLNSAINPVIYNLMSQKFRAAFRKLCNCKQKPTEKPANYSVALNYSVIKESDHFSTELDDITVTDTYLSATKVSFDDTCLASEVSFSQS
Method in brief: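 Agonist-mode calcium mobilisation screen: TRHR-transfected HEK293 cells cultured overnight (18 h), dye-loaded for 2 h at 37 °C, exposed to compounds, and monitored by fluorescence for 3 min.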

[2] = Human pregnane X receptor (PXR) small molecule agonists, qHTS cell viability counter screen (AID 1346977); also: nearly all actives have a fitted effect of over 50% in size; also: potency is read from the fitted curve at half-maximal effect
Method in brief: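 Measures live-cell protease fluorescence (CellTiter-Fluor) in PXR-Luc HepG2 cells treated 24hr with compounds at 37C. Cells had 5hr to attach before pin transfer of DMSO solutions.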

[3] = Caspase-3/7 induction in HepG2 cells by small molecules, qHTS assay (AID 1346978); also: nearly all actives have a fitted effect of over 15% in size
Method in brief: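 Wild-type HepG2 cells (2,000/well) were settled 5 h at 37 C, 5% CO2, then exposed to compounds in DMSO for 17 h. Caspase-3/7 activity was read by luminescence 30 min after adding Caspase-Glo 3/7 reagent at room temperature.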

[4] = Caspase-3/7 induction in CHO-K1 cells by small molecules, qHTS cell viability counter screen (AID 1346979); also: nearly all actives have a fitted effect of over 35% in size; also: potency is read from the fitted curve at half-maximal effect
Method in brief: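 In the same wells as the caspase read, viability of compound-treated wild-type CHO-K1 cells was assessed using CellTiter-Fluor, added after 16hr at 37C and measured by fluorescence following 1hr further incubation.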

[5] = Caspase-3/7 induction in CHO-K1 cells by small molecules, qHTS assay (AID 1346980); also: nearly all actives have a fitted effect of over 15% in size
Method in brief: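 Wild-type cells were seeded at 1,500 per well and settled 5 hr at 37 C, 5% CO2, then exposed to DMSO-dissolved compounds for 17 hr. Caspase-Glo 3/7 reagent was added, and luminescence was read after 30min at room temperature.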

[6] = Caspase-3/7 induction in HepG2 cells by small molecules, qHTS cell viability counter screen (AID 1346981); also: nearly all actives have a fitted effect of over 30% in size; also: potency is read from the fitted curve at half-maximal effect
Method in brief: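 In this quantitative HTS counter screen, compounds delivered in DMSO were left on unmodified HepG2 cells for 16 hr at 37 C. Viability was then determined fluorometrically with CellTiter-Fluor, in parallel with caspase-3/7 induction in the same wells.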

[7] = target: Nuclear receptor subfamily 1 group I member 2 (Homo sapiens) (UniProt O75469); experiment: Human pregnane X receptor (PXR) small molecule agonists, qHTS assay (AID 1346982); also: nearly all actives have a fitted effect of over 35% in size; also: potency is read from the fitted curve at half-maximal effect
Nuclear receptor subfamily 1 group I member 2 (Homo sapiens), sequence (O75469 whole entry, looked up): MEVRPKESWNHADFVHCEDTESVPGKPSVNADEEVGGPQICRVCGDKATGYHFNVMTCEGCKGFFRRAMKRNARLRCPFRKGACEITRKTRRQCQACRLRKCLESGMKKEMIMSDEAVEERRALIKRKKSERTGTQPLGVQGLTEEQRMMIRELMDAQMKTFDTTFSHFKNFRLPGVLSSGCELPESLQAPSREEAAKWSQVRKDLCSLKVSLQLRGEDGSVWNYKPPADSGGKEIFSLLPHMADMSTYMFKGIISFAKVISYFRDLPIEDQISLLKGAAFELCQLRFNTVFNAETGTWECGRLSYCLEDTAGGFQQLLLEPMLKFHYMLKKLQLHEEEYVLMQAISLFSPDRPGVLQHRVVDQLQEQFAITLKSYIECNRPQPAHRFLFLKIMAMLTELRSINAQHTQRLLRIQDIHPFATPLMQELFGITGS
Method in brief: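 Reporter HepG2 cells expressing PXR-Luc are cultured in charcoal-stripped FBS (5%), treated with compounds for 24 hr at 37 C, and assayed by ONE-Glo luminescence after 30 min at room temperature.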

[8] = target: Acetylcholinesterase (Homo sapiens) (UniProt P22303); experiment: Acetylcholinesterase (AChE) small molecule antagonists: colormetric cell-based qHTS assay (AID 1347395; calls by dose curve; also: nearly all actives have a fitted effect of over 30% in size)
Acetylcholinesterase (Homo sapiens), sequence (P22303 whole entry, looked up): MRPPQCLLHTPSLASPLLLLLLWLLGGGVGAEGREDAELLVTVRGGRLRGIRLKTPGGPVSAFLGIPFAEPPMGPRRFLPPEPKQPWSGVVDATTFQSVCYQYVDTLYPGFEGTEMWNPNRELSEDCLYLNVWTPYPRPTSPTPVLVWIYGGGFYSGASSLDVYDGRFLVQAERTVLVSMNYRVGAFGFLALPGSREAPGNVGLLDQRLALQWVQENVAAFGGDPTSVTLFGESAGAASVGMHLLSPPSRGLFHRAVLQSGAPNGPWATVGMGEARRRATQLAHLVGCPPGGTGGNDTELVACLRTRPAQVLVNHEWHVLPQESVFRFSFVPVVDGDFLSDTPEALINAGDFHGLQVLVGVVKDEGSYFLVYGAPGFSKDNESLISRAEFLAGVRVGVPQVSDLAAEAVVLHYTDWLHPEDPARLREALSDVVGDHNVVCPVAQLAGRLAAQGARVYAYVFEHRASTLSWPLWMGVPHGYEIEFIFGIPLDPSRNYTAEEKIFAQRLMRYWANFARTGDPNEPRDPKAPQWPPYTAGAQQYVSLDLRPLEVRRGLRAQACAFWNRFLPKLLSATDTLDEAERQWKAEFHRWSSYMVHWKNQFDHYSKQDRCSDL
Method in brief: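 Endogenous AChE of human neuroblastoma SH-SY5Y cells was measured with an Ellman-type DTNB/acetylthiocholine mix. Compound pretreatment lasted 30 min at 37 C; substrate reaction ran 90 min at 37 C.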

[9] = target: Acetylcholinesterase (Homo sapiens) (UniProt P22303); experiment: Acetylcholinesterase (AChE) small molecule antagonists: enzyme-based qHTS assay (AID 1347397; calls by dose curve; also: nearly all actives have a fitted effect of over 55% in size); conditions: Potency: AChE enzyme activity inhibition
Method in brief: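 Tox21 library chemicals are tested in qHTS format against recombinant human AChE. The enzyme, dispensed at 50 mU/mL, sits with compound for 30 min at room temperature. A DTNB–acetylthiocholine cocktail follows, and colour is read after 10 min.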

[10] = target: Acetylcholinesterase (Homo sapiens) (UniProt P22303); experiment: Acetylcholinesterase (AChE) small molecule antagonists: fluorescence cell-based qHTS assay (AID 1347398; calls by dose curve; also: nearly all actives have a fitted effect of over 50% in size); conditions: Potency: AChE activity
Method in brief: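 Cellular AChE inhibition: SH-SY5Y cells treated with test chemical for 30 min at 37 C, then acetylthiocholine hydrolysis followed over 40 min at room temperature via thiocholine-reactive Thiolite Green fluorescence (490/520 nm).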

[11] = target: Acetylcholinesterase (Homo sapiens) (UniProt P22303); experiment: Acetylcholinesterase (AChE) small molecule antagonists: enzyme-based qHTS assay with human liver microsomes (AID 1347399; calls by dose curve; also: nearly all actives have a fitted effect of over 60% in size); conditions: Potency: qHTS inhibition
Method in brief: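 Recombinant human AChE (50 mU/mL in the enzyme mix) and human liver microsomes (0.25 mg/mL final) were preincubated with compound and NADPH (0.25 mg/mL final) for 30 min at 37 C. Acetylthiocholine/DTNB was then added; thiocholine was read colorimetrically after 10 min at room temperature.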

[12] = target: Cytochrome P450 2D6 (Homo sapiens) (UniProt P10635); experiment: Cytochrome P450 Family 2 Subfamily D Member 6 (CYP2D6) small molecule antagonists: luciferase reporter qHTS assay (AID 1671196); also: nearly all actives have a fitted effect of over 50% in size; also: potency is read from the fitted curve at half-maximal effect
Method in brief: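 Test chemicals meet CYP2D6 plus proluciferin substrate (10 min, RT); NADPH regenerating solution then drives turnover for 1 h. Detection reagent halts the reaction; luminescence measured after 20 min.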

[13] = target: Cytochrome P450 2C19 (Homo sapiens) (UniProt P33261); experiment: Cytochrome P450 Family 2 Subfamily C Member 19 (CYP2C19) small molecule antagonists: luciferase reporter qHTS assay (AID 1671197); also: nearly all actives have a fitted effect of over 65% in size; also: potency is read from the fitted curve at half-maximal effect
Cytochrome P450 2C19 (Homo sapiens), sequence (P33261 whole entry, looked up): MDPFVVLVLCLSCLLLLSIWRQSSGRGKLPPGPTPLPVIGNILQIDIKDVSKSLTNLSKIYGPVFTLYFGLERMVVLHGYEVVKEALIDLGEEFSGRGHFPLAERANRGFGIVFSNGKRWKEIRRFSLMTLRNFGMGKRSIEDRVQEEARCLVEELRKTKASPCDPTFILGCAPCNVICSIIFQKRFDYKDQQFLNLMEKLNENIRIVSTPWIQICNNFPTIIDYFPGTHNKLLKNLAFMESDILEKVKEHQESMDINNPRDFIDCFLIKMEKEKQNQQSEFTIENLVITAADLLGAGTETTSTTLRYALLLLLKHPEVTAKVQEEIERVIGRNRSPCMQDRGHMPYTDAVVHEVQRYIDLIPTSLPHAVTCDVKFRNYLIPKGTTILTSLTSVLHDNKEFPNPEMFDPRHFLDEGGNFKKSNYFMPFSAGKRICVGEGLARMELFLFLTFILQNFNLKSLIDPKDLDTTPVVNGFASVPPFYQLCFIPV
Method in brief: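 P450-Glo CYP2C19 screening system; proluciferin substrate; DMSO compound stocks; 10 min RT preincubation; NADPH regeneration, 1 h at 37C; luciferin detection reagent, 20 min RT; luminescence as RLU.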

[14] = target: Cytochrome P450 1A2 (Homo sapiens) (UniProt P05177); experiment: Cytochrome P450 Family 1 Subfamily A Member 2 (CYP1A2) small molecule antagonists: luciferase reporter qHTS assay (AID 1671199); also: nearly all actives have a fitted effect of over 50% in size; also: potency is read from the fitted curve at half-maximal effect
Cytochrome P450 1A2 (Homo sapiens), sequence (P05177 whole entry, looked up): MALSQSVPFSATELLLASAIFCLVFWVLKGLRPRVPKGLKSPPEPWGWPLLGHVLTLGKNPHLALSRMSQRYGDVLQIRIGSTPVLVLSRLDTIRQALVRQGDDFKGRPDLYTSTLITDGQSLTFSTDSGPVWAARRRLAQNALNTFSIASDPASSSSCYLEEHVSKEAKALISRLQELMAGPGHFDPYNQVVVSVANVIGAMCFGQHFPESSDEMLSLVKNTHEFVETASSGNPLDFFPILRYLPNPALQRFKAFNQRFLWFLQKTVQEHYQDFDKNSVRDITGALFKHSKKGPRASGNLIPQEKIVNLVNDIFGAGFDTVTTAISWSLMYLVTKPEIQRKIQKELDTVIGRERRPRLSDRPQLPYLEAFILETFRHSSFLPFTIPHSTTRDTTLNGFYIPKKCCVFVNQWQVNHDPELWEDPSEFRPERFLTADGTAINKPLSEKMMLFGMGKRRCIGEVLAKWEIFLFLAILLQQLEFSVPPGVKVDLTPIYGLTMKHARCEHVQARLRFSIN
Method in brief: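 Steps: enzyme-substrate mix dispensed; test compounds and furafylline control pinned in; 10 min room temperature; NADPH regeneration solution added, 1 h; reaction stopped with luciferin detection reagent; luminescence read after 20 min.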

[15] = target: Voltage-gated inwardly rectifying potassium channel KCNH2 (Homo sapiens) (UniProt Q12809); experiment: Human Ether-a-go-go-Related Gene (hERG) channel small molecule antagonists: fluorescence cell-based qHTS assay (AID 1671200)
Voltage-gated inwardly rectifying potassium channel KCNH2 (Homo sapiens), sequence (Q12809 whole entry, looked up): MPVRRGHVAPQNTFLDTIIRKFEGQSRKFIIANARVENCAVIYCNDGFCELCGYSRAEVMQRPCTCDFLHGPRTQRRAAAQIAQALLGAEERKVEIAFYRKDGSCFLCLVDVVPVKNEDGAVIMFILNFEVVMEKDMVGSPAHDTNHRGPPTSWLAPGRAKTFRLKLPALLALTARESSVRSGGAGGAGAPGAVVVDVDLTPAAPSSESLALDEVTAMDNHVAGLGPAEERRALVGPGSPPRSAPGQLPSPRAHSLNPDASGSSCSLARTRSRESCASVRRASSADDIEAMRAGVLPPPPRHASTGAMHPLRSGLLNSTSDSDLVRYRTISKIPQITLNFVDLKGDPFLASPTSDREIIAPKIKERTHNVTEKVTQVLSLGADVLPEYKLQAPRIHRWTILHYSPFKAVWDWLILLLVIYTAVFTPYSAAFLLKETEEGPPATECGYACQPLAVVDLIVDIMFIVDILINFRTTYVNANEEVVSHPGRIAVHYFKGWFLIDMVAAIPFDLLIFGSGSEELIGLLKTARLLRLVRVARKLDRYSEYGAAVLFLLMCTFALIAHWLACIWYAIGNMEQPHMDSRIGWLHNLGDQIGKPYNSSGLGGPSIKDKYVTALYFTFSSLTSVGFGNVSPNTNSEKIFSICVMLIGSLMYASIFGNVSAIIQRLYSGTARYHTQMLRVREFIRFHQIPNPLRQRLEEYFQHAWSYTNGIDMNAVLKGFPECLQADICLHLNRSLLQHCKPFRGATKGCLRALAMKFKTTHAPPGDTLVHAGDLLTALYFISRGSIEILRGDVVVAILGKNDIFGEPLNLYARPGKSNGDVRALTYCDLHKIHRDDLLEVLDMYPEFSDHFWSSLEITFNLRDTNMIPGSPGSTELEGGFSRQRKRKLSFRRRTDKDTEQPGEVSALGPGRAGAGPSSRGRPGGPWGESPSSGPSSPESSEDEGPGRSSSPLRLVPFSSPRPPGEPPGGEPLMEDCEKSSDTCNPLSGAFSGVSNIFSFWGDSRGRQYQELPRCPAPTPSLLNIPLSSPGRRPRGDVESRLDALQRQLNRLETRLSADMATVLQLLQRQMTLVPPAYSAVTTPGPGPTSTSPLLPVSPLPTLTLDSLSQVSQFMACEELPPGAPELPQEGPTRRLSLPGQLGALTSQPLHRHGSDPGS
Method in brief: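 Quantitative HTS in hERG-U2OS cells: thallium entry through the channel reports activity, read as continuous 480/540 nm fluorescence over 2 min after stimulus addition.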

[16] = target: Cytochrome P450 3A4 (Homo sapiens) (UniProt P08684); experiment: Cytochrome P450 Family 3 Subfamily A Member 4 (CYP3A4) small molecule antagonists: luciferase reporter qHTS assay (AID 1671201)
Cytochrome P450 3A4 (Homo sapiens), sequence (P08684 whole entry, looked up): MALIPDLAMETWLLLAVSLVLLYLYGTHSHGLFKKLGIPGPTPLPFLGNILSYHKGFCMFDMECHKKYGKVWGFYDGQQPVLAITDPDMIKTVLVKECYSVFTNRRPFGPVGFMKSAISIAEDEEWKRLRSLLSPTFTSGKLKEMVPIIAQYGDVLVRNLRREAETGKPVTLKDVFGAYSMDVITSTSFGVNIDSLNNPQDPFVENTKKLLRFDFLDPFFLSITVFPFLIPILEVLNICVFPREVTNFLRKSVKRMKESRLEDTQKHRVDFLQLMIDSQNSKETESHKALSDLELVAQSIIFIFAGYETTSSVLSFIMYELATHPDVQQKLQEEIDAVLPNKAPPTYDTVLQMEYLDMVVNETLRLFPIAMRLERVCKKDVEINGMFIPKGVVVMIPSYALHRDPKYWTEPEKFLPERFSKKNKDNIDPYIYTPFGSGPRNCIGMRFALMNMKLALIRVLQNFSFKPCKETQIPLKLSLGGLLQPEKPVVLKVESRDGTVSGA
Method in brief: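 Inhibition of CYP3A4 is measured as loss of light: the enzyme converts a proluciferin substrate to luciferin, detected luminescently. Reaction ran 1 h at room temperature with NADPH regeneration after a 10 min compound preincubation.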

[17] = target: Cytochrome P450 2C9 (Homo sapiens) (UniProt P11712); experiment: Cytochrome P450 Family 2 Subfamily C Member 9 (CYP2C9) small molecule antagonists: luciferase reporter qHTS assay (AID 1671198); also: nearly all actives have a fitted effect of over 50% in size; also: potency is read from the fitted curve at half-maximal effect
Cytochrome P450 2C9 (Homo sapiens), sequence (P11712 whole entry, looked up): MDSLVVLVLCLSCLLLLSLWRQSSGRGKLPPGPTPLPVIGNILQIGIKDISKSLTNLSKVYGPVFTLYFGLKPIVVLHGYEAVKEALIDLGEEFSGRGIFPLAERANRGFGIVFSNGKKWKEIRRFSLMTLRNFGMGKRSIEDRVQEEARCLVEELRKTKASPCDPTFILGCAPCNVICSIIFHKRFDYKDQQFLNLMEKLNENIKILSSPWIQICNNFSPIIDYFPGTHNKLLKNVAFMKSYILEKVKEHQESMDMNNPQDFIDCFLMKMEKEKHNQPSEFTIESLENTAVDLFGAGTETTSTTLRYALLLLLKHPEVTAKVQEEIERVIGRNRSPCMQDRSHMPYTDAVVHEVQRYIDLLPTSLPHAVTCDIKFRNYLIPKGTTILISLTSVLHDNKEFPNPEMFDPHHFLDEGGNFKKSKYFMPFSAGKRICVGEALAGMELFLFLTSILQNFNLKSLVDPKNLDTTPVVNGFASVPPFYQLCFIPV
Method in brief: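 CYP2C9 activity was measured with a P450-Glo proluciferin substrate. Enzyme–substrate mix was held with compound for 10 min at room temperature, then NADPH regeneration solution was added for 1 h at 37C. Luciferin product was read as luminescence.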

[18] = target: Nuclear receptor subfamily 1 group I member 2 (Rattus norvegicus) (UniProt Q9R1A7); experiment: Rat pregnane X receptor (rPXR) activation by small molecules, qHTS assay (AID 1346983); conditions: rPXR luciferase reporter cells, One-Glo luminescence, 24 h; max activation: stronger effect = higher value; also: nearly all actives have a fitted effect of over 20% in size
Method in brief: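 Cell-based rPXR luciferase reporter assay, 2,000 cells per well, rested 5hr at 37 C before compound addition in DMSO, then 24 hr at 37 C. One-Glo reagent was added and luminescence read after 30 min at room temperature.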

[19] = target: Nuclear receptor subfamily 1 group I member 2 (Homo sapiens) (UniProt O75469); experiment: CYP3A4 induction through human pregnane X receptor (PXR) by small molecules, qHTS assay (AID 1346984); also: nearly all actives have a fitted effect of over 40% in size
Method in brief: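 Induction measured in HepG2-based DPX-2 cells co-expressing human PXR and a CYP3A4 promoter-driven luciferase. After a 24-hour compound exposure, cells received CYP3A4 luciferin substrate at 3uM final for 3 hours, and light output was then recorded.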

[20] = target: Nuclear receptor subfamily 1 group I member 2 (Homo sapiens) (UniProt O75469); experiment: Human pregnane X receptor (PXR) activation by small molecules, qHTS assay (AID 1346985); also: nearly all actives have a fitted effect of over 40% in size
Method in brief: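 DPX-2 cells (HepG2 co-transfected with a PXR response element and a CYP3A4-promoter luciferase construct) were seeded at 2,000 per well, rested 5 hr at 37C, then exposed to DMSO-dissolved compounds for 24 hr. Activation was read as luciferase luminescence.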

Structure (SMILES) | Potency [1] | Potency [2] | Potency [3] | Potency [4] | Potency [5] | Potency [6] | Potency [7] | Potency [8] | Potency [9] | Potency [10] | Potency [11] | Potency [12] | Potency [13] | Potency [14] | Potency [15] | Potency [16] | Potency [17] | max activation [18] | Potency [19] | Potency [20]
CCCCCCCCOC(=O)c1ccc(C(=O)OCCCCCCCC)c(C(=O)OCCCCCCCC)c1 | inactive | inactive | inactive | inactive | inactive | inactive | inactive | inactive | inactive | inactive | inactive | inactive | 80.6 µM (active) | inactive | inactive | inactive | – | – | – | –
O=C=Nc1ccc(Cl)cc1 | inactive | inactive | inactive | inactive | inactive | inactive | 1.54 µM (active) | inactive | inactive | inactive | inactive | inactive | 2 µM (active) | – | inactive | inactive | 7.96 µM (active) | – | – | –
CC(C)(OO)c1ccccc1 | inactive | inactive | inactive | inactive | inactive | inactive | inactive | inactive | inactive | inactive | inactive | inactive | – | 25.2 µM (active) | inactive | – | 39.9 µM (active) | – | – | –
CN1C(=O)NC(=O)C(C)(C2=CCCCC2)C1=O (stereo not given) | inactive | inactive | inactive | inactive | inactive | inactive | inactive | – | inactive | inactive | – | inactive | inactive | inactive | inactive | inactive | inactive | -1.51% (inactive) and -2.62% (inactive) | inactive | inactive
C[C@]12CC[C@H]3[C@@H](CCC4=CC(=O)CC[C@@H]43)[C@@H]1CC[C@@H]2OC(=O)CCC1CCCCC1 | inactive | inactive | inactive | inactive | inactive | inactive | inactive | inactive | inactive | inactive | inactive | inactive | – | – | – | inactive | 17.4 µM (active) | – | – | –
O=C(CBr)OCc1ccccc1 | inactive | inactive | inactive | inactive | inactive | inactive | inactive | inactive | inactive | inactive | inactive | inactive | – | inactive | inactive | inactive | 35.6 µM (active) | – | – | –
Sc1ccccc1Cl | inactive | inactive | inactive | inactive | inactive | inactive | inactive | inactive | inactive | inactive | inactive | inactive | inactive | inactive | inactive | inactive | inactive | – | – | –
N#C/C(N)=C(/N)C#N | inactive | inactive | inactive | inactive | inactive | inactive | inactive | inactive | inactive | inactive | inactive | inactive | 30.8 µM (active) | 21.8 µM (active) | inactive | – | – | – | – | –
CC(=O)NC1CCSC1=O (stereo not given) | inactive | inactive | inactive | inactive | inactive | inactive | inactive | inactive | inactive | inactive | inactive | inactive | – | inactive | inactive | inactive | – | 10.8% (inactive) | inactive | inactive
Cc1c(F)c(F)c(COC(=O)C2C(/C=C(\Cl)C(F)(F)F)C2(C)C)c(F)c1F (stereo not given) | inactive | inactive | inactive | inactive | inactive | inactive | 13.7 µM (active) | inactive | inactive | inactive | inactive | inactive | 35.6 µM (active) | – | – | inactive | 22.4 µM (active) | – | – | –
CCCCOC(=O)c1ccccc1C(=O)OCc1ccccc1 | inactive | inactive and 48.6 µM (active) | inactive | inactive | inactive | inactive | inactive and 21.7 µM (active) | inactive | inactive | inactive | inactive | inactive and 71 µM (active) | 1.78 µM (active) and 1.12 µM (active) | 15.9 µM (active) and 12.7 µM (active) | – | inactive | – | – | – | –
O=[N+]([O-])c1ccc(F)c([N+](=O)[O-])c1 | inactive | 27.6 µM (active) | inactive | 24.6 µM (active) | inactive | 27.6 µM (active) | inactive | inactive | inactive | inactive | inactive | – | inactive | inactive | inactive | inactive | 32 µM (active) | -9.38% (inactive) | inactive | inactive
CCO[C@H]1O[C@@H]2OC3(C)CC[C@H]4[C@H](C)CC[C@@H]([C@H]1C)[C@@]24OO3 | inactive | inactive | inactive | 0.266 µM (active) | inactive | inactive | inactive | inactive | inactive | inactive | inactive | inactive | – | – | inactive | – | 11 µM (active) | – | – | –
COc1nn(C(=O)NS(=O)(=O)c2ccccc2OC(F)(F)F)c(=O)n1C | inactive | inactive | inactive | inactive | inactive | inactive | inactive | inactive | inactive | inactive | inactive | inactive | inactive | inactive | inactive | inactive | – | – | – | –
O=C(O)C(F)(F)C(F)(F)C(F)(F)C(F)(F)C(F)(F)C(F)(F)C(F)(F)C(F)(F)C(F)(F)C(F)(F)F | inactive | inactive | inactive | inactive | inactive | inactive | inactive | inactive | inactive | inactive | inactive | inactive | – | inactive | inactive | inactive | 5.34 µM (active) | – | – | –
